High-throughput results deposited in PubChem BioAssay by several laboratories.
Anthrax LF prot = blocks Bacillus anthracis lethal factor protease | P15917 | multiplex microsphere protease cleavage assay, LF | inhibition, % at 10 µM | 0.12% of 360,000 active | AID 588501
Target sequence (P15917 whole entry, looked up): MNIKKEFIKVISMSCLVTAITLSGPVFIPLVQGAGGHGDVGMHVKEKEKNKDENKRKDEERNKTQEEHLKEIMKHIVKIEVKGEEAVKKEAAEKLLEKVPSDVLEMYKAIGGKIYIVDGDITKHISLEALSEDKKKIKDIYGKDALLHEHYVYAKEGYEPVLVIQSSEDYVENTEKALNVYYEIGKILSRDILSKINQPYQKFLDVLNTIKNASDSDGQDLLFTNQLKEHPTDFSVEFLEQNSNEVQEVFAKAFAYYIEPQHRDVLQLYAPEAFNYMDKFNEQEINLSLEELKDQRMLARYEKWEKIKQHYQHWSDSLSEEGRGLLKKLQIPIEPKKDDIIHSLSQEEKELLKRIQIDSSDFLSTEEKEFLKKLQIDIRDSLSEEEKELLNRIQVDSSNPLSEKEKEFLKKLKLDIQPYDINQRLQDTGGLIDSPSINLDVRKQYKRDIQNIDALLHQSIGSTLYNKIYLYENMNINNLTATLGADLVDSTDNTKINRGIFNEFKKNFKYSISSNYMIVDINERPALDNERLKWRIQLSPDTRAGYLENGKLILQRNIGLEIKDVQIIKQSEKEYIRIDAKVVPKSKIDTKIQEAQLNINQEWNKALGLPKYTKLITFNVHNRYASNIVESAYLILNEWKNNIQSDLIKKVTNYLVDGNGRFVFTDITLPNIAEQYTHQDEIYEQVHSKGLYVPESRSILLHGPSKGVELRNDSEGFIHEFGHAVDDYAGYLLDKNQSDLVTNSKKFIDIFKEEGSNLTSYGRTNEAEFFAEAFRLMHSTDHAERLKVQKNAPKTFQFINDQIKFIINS
BoNT A protease = inhibitors of Botulinum neurotoxin A light chain protease; 0.17% of 360,000 active; inhibition, % at 10 µM; multiplex microsphere protease substrate cleavage, flow cytometry; AID 588499
BoNT F protease = blocks Botulinum neurotoxin F light chain protease; Multiplex microsphere protease cleavage assay, flow cytometry; inhibition, % at 10 µM; 0.22% of 360,000 active; in the data active means inhibition above about 35%, passing the limit was not always enough; inconclusive means no clear call, values can overlap the other calls
MazF activator = MazEF (E. coli) toxin RNase activation; FAM/BHQ RNA-DNA oligo cleavage fluorescence, 5 h; activation, % at 20 µM; P0AE70; 0.32% of 350,000 active; AID 504720; in the data active means activation above about 50%
PriA SSB inh = blocks PriA binding to SSB C-terminal tail | 0.6% of 430,000 active | inhibition, % at 33 µM | AID 1272365 | AlphaScreen SSBct-PriA binding, biotinylated peptide; in the data active means inhibition mostly above about 37%, no sharp cut-off; inactive means mostly below about 20%
Bead autofluor = flagged as autofluorescent in microsphere protease counterscreen | compound autofluorescence counterscreen, microsphere flow cytometry; hits give high values | fluorescence intensity (no concentration beside the values) | 3.1% of 360,000 active | AID 624483; in the data active means fluorescence intensity above about 16000; inconclusive means no clear call, values can overlap the other calls
Of the large screens only hits and unclear results are named; the others gave an inactive call. The list is not random: actives were taken first. Their share in the collection is about 3.3%. Unless noted, no stated cut-off is given here; in the data, active means inhibition above about 30%; inconclusive means no clear call, values can overlap the other calls; inactive means below that.

CC(=NN1CCCCC1)c1c(O)[nH]c(=O)[nH]c1=O	none (no result: Anthrax LF prot, BoNT A protease, BoNT F protease, MazF activator, Bead autofluor)
CC(C)CNS(=O)(=O)c1ccc2nc(NC(=O)c3ccccc3Cl)sc2c1	PriA SSB inh 41.0 (no result: Anthrax LF prot, BoNT A protease, BoNT F protease, MazF activator, Bead autofluor)
O=C(NC1CCCCC1)N1CCCCCC1	none
O=c1n(Cc2cccc(Br)c2)nc2c(S(=O)(=O)N3CCCCC3)cccn12	none (no result: Anthrax LF prot, BoNT A protease, BoNT F protease, MazF activator, Bead autofluor)
Brc1ccc2c(c1)C(c1cccnc1)=NNC(c1cccs1)=N2	PriA SSB inh 53
Cc1ccc(-n2c(N)c(C(N)=O)sc2=S)c(C)c1	Bead autofluor 18506
Oc1[nH]c2ccccc2c1N=Nc1nnc(-c2ccccc2)c2ccccc12	none (no result: Anthrax LF prot, BoNT A protease, BoNT F protease, MazF activator, Bead autofluor)
CCc1nnc(NC(=O)CSc2nc3cc4c(cc3cc2C)OCCO4)s1	MazF activator 55
CCNC(=O)NCC#CCN(CC)CC	none (no result: Anthrax LF prot, BoNT A protease, BoNT F protease, MazF activator, Bead autofluor)
COc1cc2[nH]c(=O)n(CCCCCC(=O)NCCCN3CCCC3=O)c(=O)c2cc1OC	Bead autofluor 16148
O=C(Nc1ccccc1F)N1CCC[C@H](Cc2nc(C3CC3)no2)C1	none (no result: Anthrax LF prot, BoNT A protease, BoNT F protease, MazF activator, Bead autofluor)
CC(=O)N1CCN(C(=O)c2oc3ccccc3c2C)CC1	none
CC(C)CC(C(=O)NCC1CCCO1)N(C(=O)Cn1nnc(-c2ccc(F)cc2)n1)c1ccccc1F (configuration not stated)	Bead autofluor 21995
Cc1ccc2cc(CCNC(=S)Nc3ccc(Cl)cc3)c(=O)[nH]c2c1	none (no result: Anthrax LF prot, BoNT A protease, BoNT F protease, MazF activator, Bead autofluor)
CCOC(=O)C1CCN(Cc2cn[nH]c2-c2ccccc2)CC1	Bead autofluor 20102
CC(=O)c1cccc(NC(=O)CSc2cccc3cccnc23)c1	PriA SSB inh 116 (no result: Anthrax LF prot, BoNT A protease, BoNT F protease, MazF activator, Bead autofluor)
CC(=O)OCCn1c2nc(=O)[nH]c(=O)c-2nc2cc(C)c(C)cc21	BoNT F protease 42, MazF activator 480
COc1ccc(NC(=O)CCc2nc3sc4c(c3c(=O)[nH]2)CCCCC4)c(OC)c1	none (no result: Anthrax LF prot, BoNT A protease, BoNT F protease, MazF activator, Bead autofluor)
O=c1nc(N2CCOCC2)ccn1C(N=C(c1ccccc1)N1CCOCC1)=C(Cl)Cl	none (no result: Anthrax LF prot, BoNT A protease, BoNT F protease, MazF activator, Bead autofluor)
O=C(c1cc2ncc(Br)cn2n1)N1CCOCC1	BoNT A protease inconclusive, Bead autofluor 24596
COc1ccc(N2CCN(C(=O)c3ccc(S(=O)(=O)N(C)C)cc3)CC2)nn1	none (no result: Anthrax LF prot, BoNT A protease, BoNT F protease, MazF activator, Bead autofluor)
O=C(Nc1ccccc1)Nc1ccc(C(=O)N2CCCC2)cc1	none
COc1ccc(N2CCN(C(=O)CSc3nnc4c(C)cc5c(C)cc(C)cc5n34)CC2)cc1	none
Cc1cc(C)n(C(=O)CSc2nc3ccccc3o2)n1	Bead autofluor 20678
Cn1c(SCC(=O)N2CCOCC2)nnc1-c1cccc(NC(=O)c2ccccc2F)c1	Bead autofluor 20837
Cn1c(N2CCNCC2)nc2ccccc21	Bead autofluor 19898
Cc1c(Br)c([N+](=O)[O-])nn1C(C)C(=O)NCc1cccnc1 (configuration not stated)	Bead autofluor 20382
COc1cccc(N2CCc3c(C)nc4ccc(Cl)cc4c32)c1	none
CCN(CC)c1ccc(C(=O)O)cc1	none
O=C(Cn1nc(-c2ccco2)c2sc(N3CCCC3)nc2c1=O)Nc1ccc(C(F)(F)F)cc1	none (no result: Anthrax LF prot, BoNT A protease, BoNT F protease, MazF activator, Bead autofluor)
COc1ccc(CCN2C(=O)C3C4C=CC(C5CC45)C3C2=O)cc1OC (configuration not stated)	none
CCCCCc1cc(=O)oc2c(C(CCN(CC)CC)c3ccc(N(C)C)cc3)c(OC)cc(OC)c12 (configuration not stated)	PriA SSB inh 67.0
O=C(c1c(F)cccc1Cl)N1CCC(Cc2n[nH]c(=O)n2-c2ccccc2F)CC1	none (no result: Anthrax LF prot, BoNT A protease, BoNT F protease, MazF activator, Bead autofluor)
O=C(CSc1nc2ccccc2c(=O)n1CCC(=O)N1CCCCC1)NCc1ccccc1	BoNT A protease inconclusive, Bead autofluor 23326
Cc1cc(O)cc(O)c1C=NCc1ccco1	MazF activator 90.2
COc1ccccc1CC(=O)Nc1ccccc1O	Bead autofluor 20480
C=C(C)CNC(=S)N/N=C(\C)c1ccc(-n2ccnc2)cc1	Bead autofluor 19874 (no result: PriA SSB inh)
CCNC(=O)n1nccc1C(C)Oc1ccc(Cl)cc1 (configuration not stated)	Bead autofluor 21790
O=C(CCCn1c(SCC(=O)NCC2CCCO2)nc2ccccc2c1=O)NCc1ccccc1 (configuration not stated)	Bead autofluor 22190
O=C(C1CCCN(c2ncccn2)C1)N1CCc2ccccc21 (configuration not stated)	Bead autofluor 17813
Cn1c(SCC(=O)N2CCCC2)nc2ccccc2c1=O	none
CCCCOC(=O)c1ccc(NC(=O)c2cc3nc(C)ccc3o2)cc1	none (no result: Anthrax LF prot, BoNT A protease, BoNT F protease, MazF activator, Bead autofluor)
COc1ccc(-c2cc(=O)[nH]c(SCc3nc(-c4ccc(F)c(Br)c4)no3)n2)cc1	none (no result: Anthrax LF prot, BoNT A protease, BoNT F protease, MazF activator, Bead autofluor)
Cc1ccc([N+](=O)[O-])c2cccnc12	none
O=C(c1ccc(C(F)(F)F)cc1)N1CCC(CSCc2ccco2)CC1	none (no result: Anthrax LF prot, BoNT A protease, BoNT F protease, MazF activator, Bead autofluor)
CCCCOc1ccc(C(=O)Nc2nnc(-c3ccccc3Cl)s2)cc1	none (no result: Anthrax LF prot, BoNT A protease, BoNT F protease, MazF activator, Bead autofluor)
Cc1cc(/C=N/NC(=O)c2cccs2)c(C)n1-c1cnccn1	BoNT F protease 47 (no result: PriA SSB inh)
CC(C)n1c(=O)c2c(O)cc(=O)oc2c2ccccc21	BoNT A protease inconclusive, Bead autofluor 21712
CCOC(=O)c1cnc2cc(C(F)(F)F)ccc2c1Nc1c(C)n(C)n(-c2ccccc2)c1=O	none (no result: Anthrax LF prot, BoNT A protease, BoNT F protease, MazF activator, Bead autofluor)
COc1ccc(N2CCN(C(=O)CSc3nnc4c(C)cc5ccc(C)c(C)c5n34)CC2)cc1	Bead autofluor 21530
COc1ccc(CC(=O)Nc2ccc3c(c2)NC(=O)C(C)(C)CO3)cc1	none (no result: Anthrax LF prot, BoNT A protease, BoNT F protease, MazF activator, Bead autofluor)
O=C(CCNS(=O)(=O)c1ccc(Cl)cc1)NCc1cccnc1	Bead autofluor 23127
COC(=O)c1sc2ccccc2c1NC(=O)C1CCCN(S(C)(=O)=O)C1 (configuration not stated)	none (no result: Anthrax LF prot, BoNT A protease, BoNT F protease, MazF activator, Bead autofluor)
O=C(Nc1cccnc1)NC1CC(=O)N(c2ccccc2)C1 (configuration not stated)	none (no result: Anthrax LF prot, BoNT A protease, BoNT F protease, MazF activator, Bead autofluor)
COc1ccc(-c2cc(C(F)F)n3ncc(C(=O)N4CCN5CCCC5C4)c3n2)cc1 (configuration not stated)	Bead autofluor 17221
COc1cc([N+](=O)[O-])cc2cc(C(=O)Oc3cccc4cccnc34)c(=O)oc12	none (no result: Anthrax LF prot, BoNT A protease, BoNT F protease, MazF activator, Bead autofluor)
O=C(COc1cccc(C(F)(F)F)c1)NCCn1nc(-c2cccnc2)ccc1=O	none (no result: Anthrax LF prot, BoNT A protease, BoNT F protease, MazF activator, Bead autofluor)
Cc1ccc(NC(=S)NCc2cccn2C)cc1	Bead autofluor 22735
CC(=O)/C=C/c1ccc(-c2ccccc2Cl)o1	none (no result: Anthrax LF prot, BoNT A protease, BoNT F protease, MazF activator, Bead autofluor)
COc1ccc(NC(=O)Nc2ccc(F)cc2F)c(C)c1	BoNT A protease inconclusive, Bead autofluor 21747
